Source: PubChem BioAssay (National Center for Advancing Translational Sciences (NCATS))
RXFP1 ag = agonists of human relaxin receptor RXFP1; Q9HBX9; HEK293T-RXFP1 cAMP TR-FRET, 30 min; response scale: percent of porcine relaxin response, buffer zero; Potency, µM (series often up to 57.5 µM), for the others: at the top dose activation, most hits filed as activators; 370,000 tested, 0.3% active; active = well fitted activation curve with a large enough effect; inconclusive = small, poorly fitted or top-dose-only effect; also: potency is read from the fitted curve at half-maximal effect; % is scaled to controls: 0 for no effect and ±100 for the full control effect; nearly all actives have a fitted effect of over 60% in size
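Agonist response is measured as cAMP accumulation in an RXFP1-transfected HEK293T line under PDE4 inhibition. Values are scaled between buffer-only and 29 nM porcine relaxin, and EC50s come from standard Hill equation fits.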
gsp agonist = gsp mutant agonism. gsp mutant cells, cAMP HTRF, 30 min. Potency, µM (top dose mostly 76.9 µM), for the others: top-dose activation (cAMP increase), most hits filed as activators. 340,000 tested, 0.13% active; active = well fitted activation curve with a large enough effect; inconclusive = small, poorly fitted or top-dose-only effect, or another doubt; inactive = no such curve, though single readings can be large or run the other way; cell line not stated here;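 also: phosphodiesterase inhibitor Ro 20-1724 added with compounds to block cAMP breakdown; potency is read from the fitted curve at half-maximal effect; nearly all actives have a fitted effect of over 60% in size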
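Cells in DMEM/10% FBS with G418 were pretreated with compounds in DMSO plus […] (300 uM stock) for 30 min at 37C. cAMP was measured by HTRF (cAMP-d2 plus anti-cAMP antibody-K) after 30 min at room temperature.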
RXFP1 antag = RXFP1 (human) relaxin receptor antagonism; HEK293-RXFP1, relaxin-stimulated cAMP HTRF, 30 min; stronger effect = lower value; activity change, negative = inhibition, % at 57.5 µM; 350,000 tested, 0.59% active; AID 1259400;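 active = activity change of -60% or lower, but not beyond a set lower limit; inconclusive = change between -60% and -40%, or beyond the set limit; inactive = change above -40%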; also: % is scaled to controls: 0 for no effect and ±100 for the full control effect
gsp antagonist = gsp mutant antagonism. 340,000 tested, 0.4% active. gsp-mutant cells, cAMP HTRF, 30 min. AID 624288. Potency, µM (doses to about 76.9 µM), for inactives: top-dose activity change, negative = inhibition, most hits filed as inhibitors; calls by dose curve; cell line not stated here;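 also: intracellular cAMP measured with PDE inhibitor Ro 20-1724 present during compound exposure; potency is read from the fitted curve at half-maximal effect; % is scaled to controls: 0 for no effect and ±100 for the full control effect; nearly all actives have a fitted effect of over 65% in size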
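HTRF cAMP measurement after 30 min RT detection following 30 min, 37C compound treatment alongside […] (added as 300 uM solution) in G418-selected cells seeded at 2000/well and grown 16–24 h.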
TSHR antagonist = antagonists of human thyroid stimulating hormone receptor; P16473; TSHR-expressing cells, TSH-stimulated cAMP HTRF, 2 h; stronger effect = lower value; activity change, negative = inhibition, % at 11.5 µM; 330,000 tested, 0.2% active;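 active = activity change below a set negative limit, meaning inhibition stronger than a set level, cut at about -70% in these data; inconclusive = activity change between two set negative limits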; also: % is scaled to controls: 0 for no effect and ±100 for the full control effect
Target sequence (P16473 whole entry, looked up): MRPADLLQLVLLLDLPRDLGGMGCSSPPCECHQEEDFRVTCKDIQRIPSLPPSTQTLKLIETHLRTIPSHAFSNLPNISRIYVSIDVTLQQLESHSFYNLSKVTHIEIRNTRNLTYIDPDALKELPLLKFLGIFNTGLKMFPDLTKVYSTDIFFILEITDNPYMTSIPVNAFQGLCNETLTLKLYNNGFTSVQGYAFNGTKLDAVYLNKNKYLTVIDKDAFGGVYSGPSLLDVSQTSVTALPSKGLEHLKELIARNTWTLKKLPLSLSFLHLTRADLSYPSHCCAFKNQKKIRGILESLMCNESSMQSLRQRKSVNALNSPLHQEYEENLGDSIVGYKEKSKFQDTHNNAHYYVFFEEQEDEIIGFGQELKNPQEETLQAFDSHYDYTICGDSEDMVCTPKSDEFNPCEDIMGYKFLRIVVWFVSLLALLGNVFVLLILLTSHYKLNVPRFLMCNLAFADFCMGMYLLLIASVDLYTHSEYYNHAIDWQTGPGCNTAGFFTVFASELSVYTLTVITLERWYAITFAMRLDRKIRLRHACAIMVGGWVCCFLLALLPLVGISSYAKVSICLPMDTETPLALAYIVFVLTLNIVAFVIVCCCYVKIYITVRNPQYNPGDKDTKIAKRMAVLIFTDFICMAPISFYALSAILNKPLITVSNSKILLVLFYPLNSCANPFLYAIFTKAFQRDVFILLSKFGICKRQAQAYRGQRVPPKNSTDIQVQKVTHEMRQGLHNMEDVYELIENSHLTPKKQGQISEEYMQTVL
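Competitive HTRF cAMP read-out (cryptate anti-cAMP antibody, cAMP-d2; 30 min, room temperature) in freshly harvested TSHR cells. Compounds added before TSH at EC80 (4nM final), followed by 2 hours' incubation at 37 deg C.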
* = called active by the depositor; ? = inconclusive; · = no result given; [ ] = another dose, or the depositor's remark. The list is not random: actives were taken first. Their share in the collection is about 1%.

SMILES	RXFP1 ag	gsp agonist	RXFP1 antag	gsp antagonist	TSHR antagonist
NC(=S)n1[nH]c(-c2ccc([N+](=O)[O-])cc2)c(N=Nc2ccccc2[N+](=O)[O-])c1=O	0%	1%	-5	-10%	6
CC(OC(=O)/C(C#N)=C/c1ccc(N(C)C)cc1)C(=O)N(C)c1ccccc1 (stereo not given)	-1%	-34%	-2	25µM*	-12
CC(C)C(=O)N1c2nc(C(C)C)nn2C2(CCCCC2)[C@@H]2CCCC[C@@H]21	-1%	·	-6	·	·
COc1ccc(OC)c(CCNC(=O)CCn2c(=O)c3cccn3c3cccnc32)c1	0%	·	0	·	·
O=C(CCN1C(=O)c2ccccc2Sc2ncccc21)Nc1ccc(F)cc1F	-1%	·	4	·	·
Cc1csc2ncc(C(=O)NC(C)c3ccccc3)c(=O)n12 (stereo not given)	10%	18µM*	5	-2%	-5
COc1ccc(NC(=O)Cn2c(SCc3ccc(F)cc3)nc3cccnc32)c(OC)c1	1%	·	6	·	·
Cc1ccc(N2CCN(C(=O)c3cnc(N4CCCCC4)c4ccccc34)CC2)c(C)c1	2%	·	-70*	·	·
COc1ccc(NC(=O)CCCc2nnc3n(C)c(=O)c4sccc4n23)cc1	16µM*	?	4	10%	15
Cc1cccc(N2CCN(C(=O)Cn3cnc4sc(C)c(S(=O)(=O)N5CCN(c6ncccn6)CC5)c4c3=O)CC2C)c1 (stereo not given)	3%	·	·	·	·
Cc1c(C(=O)N(C)Cc2ccccc2)sc2nc(-c3ccc(F)cc3)cn12	4%	·	-68*	·	·
COc1ccccc1N1CCN(CCCNC(=O)c2cnn(-c3ccccc3)c2C2CCN(C(=O)OC(C)(C)C)CC2)CC1	1%	·	?	·	·
Fc1cc(F)c(C2SCCN2C(=S)Nc2cccc(C(F)(F)F)c2)c(F)c1 (stereo not given)	0%	9%[15.4 µM]	-15	3%	-72*
CCCOc1cccc(-c2nc3ccccc3c(=O)o2)c1	1%	-8%[15.4 µM]	-84*	?	-18
COc1ccc(CC(=O)NCc2ccc3c(c2)CCN3C(=O)c2cccc(C)c2)cc1	4%	·	-97*	·	·
Cc1ccc(C(=O)NC(=S)Nc2nc(-c3cccc([N+](=O)[O-])c3)cs2)c(Cl)c1	3%	-36%[15.4 µM]	-89*	7%	15
COc1cccc(CN2CCCN(S(=O)(=O)c3ccc(Br)cc3)CC2)c1	-1%	3%	-6	40µM*	-5
CCOC(=O)C1CCN(C(=O)C2CCN(C3=NS(=O)(=O)C(c4ccc(C)cc4)=C3CC)CC2)CC1	-1%	·	-23	·	·
COc1ccc(OCc2nc(C#N)c(NCc3ccccc3Cl)o2)cc1	-10%	·	·	·	·
COc1ccc(-n2c(SCC(=O)Nc3cccc4ccccc34)nc(O)cc2=O)cc1	3%	3%[15.4 µM]	-66*	-26%	-6
CCc1ccc2n(-c3ccc(OC)cc3)c([S-])c(C(=O)Nc3cc(C)cc(C)c3)[n+]2c1	5µM*	10%[15.4 µM]	-7	29%	9
O=C(Nc1ccc2nc(SCCOc3ccccc3Cl)sc2c1)c1cccs1	1%	·	0	·	·
Cc1nc2ccccc2c2c1CC(C(C)(Cl)Br)O2 (stereo not given)	2%	1%	?	-12%	-30
CSc1ncc(Cl)c(C(=O)Nc2nnc(SC/C=C/c3ccccc3)s2)n1	-1%	?	-32	35µM*	?
Cc1cc(C)c(S(=O)(=O)N2CCCOC2CNC(=O)C(=O)NCc2ccccn2)c(C)c1 (stereo not given)	1%	24%[15.4 µM]	-11	11µM*	-7
SMILES	RXFP1 ag	gsp agonist	RXFP1 antag	gsp antagonist	TSHR antagonist
CC(C)CN(C(=O)CSc1nncn1-c1ccccc1)c1c(N)n(CC(C)C)c(=O)[nH]c1=O	0%	-17%[15.4 µM]	-60*	1%	6
COc1ccccc1N1CCN(c2ncnc3c2cnn3C)CC1	4%	·	16	·	·
Cc1cccc(N2CCN(C(=O)c3ccc4c(c3)OCCO4)CC2)c1C	2%	-24%[15.4 µM]	-26	-6%	-7
Cc1ccc(-c2csc(N(CCCN(C)C)C(=O)c3ccco3)n2)cc1	2%	-2%[15.4 µM]	?	14%	11
Cc1cc(N2C(=O)C(O)=C(C(=O)c3cc4ccccc4o3)C2c2ccc(Br)cc2)no1 (stereo not given)	22µM*	3.5µM*	10	-4%	27
O=C(C[n+]1ccccc1)N/N=C/c1cc(Br)cc(Br)c1O	0%	-14%[15.4 µM]	?	22%	18
O=C(Nc1ccc2snnc2c1)Nc1cccc2ccccc12	0%	14%	-4	50µM*	-24
O=[N+]([O-])c1ccc2c(c1)S(=O)(=O)C=C2	·	·	·	·	-14
COCCn1c(=S)[nH]c2cc(C(=O)N3CCN(c4ccccc4OC)CC3)ccc2c1=O	0%	5%	-112*	-3%	-1
O=C(NNC(=S)NC(=O)c1ccccc1Cl)c1cccc([N+](=O)[O-])c1	2%	8%[15.4 µM]	9	-4%	-9
Cc1ccc(-c2nnc(-n3nc(C)cc3C)c3ccccc23)cc1	-1%	2%	-2	35µM*	-1
O=C(NCc1ccco1)C1CCN(C(=O)N2CCOc3ccccc32)CC1	1%	·	-6	·	·
Cc1cc2n(n1)C(c1ccc(O)cc1)Nc1ccccc1-2 (stereo not given)	2%	?	12	-11%	3
Cc1nc(SCC(=O)NC2CC2)c2c(C)c(C)sc2n1	16%	10%[15.4 µM]	-6	-4%	-8
CCCN1C(=O)/C(=C/c2c(NCCCOCC)nc3c(C)cccn3c2=O)SC1=S	1%	-2%	5	3%	48
Cc1nc(SCc2nc3ccccc3[nH]2)c2oc3ccccc3c2n1	8%	-1%	-10	6%	5
Cc1nn(-c2ccc(N3CCCCC3)nn2)c(C)c1CCC(=O)Nc1ccc(F)cc1F	21%	·	1	·	·
Brc1ccc2[nH]c3c(N4CCc5ccccc5C4)ncnc3c2c1	1%	11%	-6	-20%	-77*
O=C(CCS(=O)(=O)c1nc(-c2cccs2)cc(C(F)(F)F)n1)Nc1ccc(Br)cc1	14%	·	-108*	·	·
O=C(CN1CCCCC1)Nc1c2c(nc3ccccc13)N(c1ccccc1)CC2	25µM*	?	48	12%	5
Cc1ccc(-c2cc(C(F)(F)F)n3ncc(C(=O)O)c3n2)cc1	0%	-3%	5	-13%	-2
CC(C)(C)C(=O)NC(=S)NNC(=O)C(c1ccccc1)c1ccccc1	0%	-3%	-94*	-1%	-10
O=S(=O)(c1ccc(NC(=S)N2CCN(c3ccccc3F)CC2)cc1)N1CCOCC1	2%	-3%[15.4 µM]	-17	-16%	9
Cc1ccccc1N/N=C/c1sc(=O)n(Cc2cccc(C(=O)O)c2)c1Cl	-2%	?	-73*	?	-45
CCOC(=O)c1ccccc1NC(=O)CN(c1ccccc1OC)S(=O)(=O)c1ccc(C)cc1	0%	·	-16	·	·
